Test results published in PubChem BioAssay (NCATS).
Inconclusive results are not listed. Activity calls are given as the source filed them. Unless noted, calls come from the whole dose curve; as a rule, active = well fitted curve in the direction sought with a large enough effect; inconclusive = small, poorly fitted or top-dose-only effect, or another doubt; inactive = no such curve, though single readings can be large; an effect the other way counts as inactive or inconclusive.

What was measured:
[1] = Nrf2 qHTS screen for inhibitors: Validation (AID 493153; active = well fitted inhibition curve with a large enough effect in the main read-out, with a control signal flat, not every such curve was filed as active); conditions: viability change: measured here: cytotoxicity max response
Method in brief: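 Concentration-response test in A549 ARE_Fluc reporter cells (5% FBS OPTI-MEM), compound exposure 18-24 h at 37°C, 5% CO2. Cell viability measured first by CellTiter-Fluor fluorescence; ARE-driven luciferase luminescence then measured as Nrf2 activity.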

[2] = qHTS for Inhibitors of Cell Surface uPA Generation: Validation Assay (AID 493164);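 note: RAW 264.7 macrophage cells exposed to compound for 18 h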
Method in brief: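 Compounds are titrated over seven points (2.45 nM–38.3 uM final) onto pre-plated RAW 264.7 cells and incubated for 18 h. Retained intracellular ATP, measured with ATP-Lite, indicates blocked lethal factor entry.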

[3] = biological target: Galactokinase (Homo sapiens) (UniProt P51570); assay: qHTS Validation Assay for Inhibitors of Human Galactokinase (GALK) (AID 493189)
Method in brief: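 Inhibition was measured as remaining ATP, detected by luciferase luminescence after a 1 h room-temperature reaction. Final conditions: 5 nM GALK, 100 uM galactose, 35 uM ATP, pH 8.0 HEPES buffer.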

[4] = Validation screen for small molecules that induce DNA re-replication in SW480 colon adenocarcinoma cells (AID 504364)
Method in brief: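 Read-out: total Hoechst intensity of nuclei by fluorescence scanning imager; hits raise the fraction of nuclei with elevated DNA content. Cells received compound for 48 hr at 37 C before a 40 min stain.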

[5] = biological target: Peptidyl-prolyl cis-trans isomerase NIMA-interacting 1 (Homo sapiens) (UniProt Q13526); assay: qHTS Validation Assay to Find Inhibitors of Pin1 (AID 504536; active = well fitted inhibition curve with a large enough effect in the polarisation, with a control signal flat, not every such curve was filed as active; the % refers to the polarisation)
Method in brief: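 Fluorescence polarization competition: compounds (titration) displace HiFluor-488-labeled Pin1-1b peptide from Pin1 (0.3 uM final) in pH 7.5 HEPES buffer with DTT, 10 min at room temperature; %Activity normalized to no-enzyme wells, curves fitted.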

[6] = biological target: Ubiquitin carboxyl-terminal hydrolase 1 (Homo sapiens) (UniProt O94782); assay: Inhibitors of USP1/UAF1: Pilot qHTS (AID 504865);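 note: rhodamine fluorescence freed from ubiquitin-rhodamine substrate followed over time; top concentration of the series differs between compounds; nearly all actives have a fitted effect of over 35% in size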
Method in brief: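 Deubiquitinase activity followed as kinetic rhodamine fluorescence release from 150 nM Ub-Rho. 1 nM USP1/UAF1 with compound, after 15 min room-temperature preincubation, in HEPES pH 7.8 buffer containing TCEP, EDTA, BSA and Tween-20.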

[7] = qHTS for Inhibitors of ATXN expression: Validation of Cytotoxic Assay (AID 588349)
Method in brief: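 Cytotoxicity counter-screen: HEK293 cells exposed to compound titrations, 72 hr, 37 degrees C. Read-out is intracellular ATP (CellTiter Glo luminescence) as a viability measure.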

[8] = qHTS for Inhibitors of ATXN expression: Validation (AID 588378); note: series mostly up to about 57 µM; nearly all actives have a fitted effect of over 75% in size
Method in brief: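 Luciferase luminescence (Bright-Glo) from an ATXN2-FFLuc HEK293 line after 24 h compound exposure at 37 °C, preceded by a CellTiter-Fluor fluorescence viability read. Serial dilutions of a reference ATXN2 inhibitor and a luciferase inhibitor served as controls.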

[9] = biological target: Voltage-gated inwardly rectifying potassium channel KCNH2 (Homo sapiens) (UniProt Q12809); assay: qHTS Assay for Small Molecule Inhibitors of the Human hERG Channel Activity (AID 588834);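 note: top concentration of the series differs between compounds; lower thallium flux fluorescence means stronger hERG block; nearly all actives have a fitted effect of over 50% in size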
Voltage-gated inwardly rectifying potassium channel KCNH2 (Homo sapiens), sequence (Q12809 whole entry, looked up): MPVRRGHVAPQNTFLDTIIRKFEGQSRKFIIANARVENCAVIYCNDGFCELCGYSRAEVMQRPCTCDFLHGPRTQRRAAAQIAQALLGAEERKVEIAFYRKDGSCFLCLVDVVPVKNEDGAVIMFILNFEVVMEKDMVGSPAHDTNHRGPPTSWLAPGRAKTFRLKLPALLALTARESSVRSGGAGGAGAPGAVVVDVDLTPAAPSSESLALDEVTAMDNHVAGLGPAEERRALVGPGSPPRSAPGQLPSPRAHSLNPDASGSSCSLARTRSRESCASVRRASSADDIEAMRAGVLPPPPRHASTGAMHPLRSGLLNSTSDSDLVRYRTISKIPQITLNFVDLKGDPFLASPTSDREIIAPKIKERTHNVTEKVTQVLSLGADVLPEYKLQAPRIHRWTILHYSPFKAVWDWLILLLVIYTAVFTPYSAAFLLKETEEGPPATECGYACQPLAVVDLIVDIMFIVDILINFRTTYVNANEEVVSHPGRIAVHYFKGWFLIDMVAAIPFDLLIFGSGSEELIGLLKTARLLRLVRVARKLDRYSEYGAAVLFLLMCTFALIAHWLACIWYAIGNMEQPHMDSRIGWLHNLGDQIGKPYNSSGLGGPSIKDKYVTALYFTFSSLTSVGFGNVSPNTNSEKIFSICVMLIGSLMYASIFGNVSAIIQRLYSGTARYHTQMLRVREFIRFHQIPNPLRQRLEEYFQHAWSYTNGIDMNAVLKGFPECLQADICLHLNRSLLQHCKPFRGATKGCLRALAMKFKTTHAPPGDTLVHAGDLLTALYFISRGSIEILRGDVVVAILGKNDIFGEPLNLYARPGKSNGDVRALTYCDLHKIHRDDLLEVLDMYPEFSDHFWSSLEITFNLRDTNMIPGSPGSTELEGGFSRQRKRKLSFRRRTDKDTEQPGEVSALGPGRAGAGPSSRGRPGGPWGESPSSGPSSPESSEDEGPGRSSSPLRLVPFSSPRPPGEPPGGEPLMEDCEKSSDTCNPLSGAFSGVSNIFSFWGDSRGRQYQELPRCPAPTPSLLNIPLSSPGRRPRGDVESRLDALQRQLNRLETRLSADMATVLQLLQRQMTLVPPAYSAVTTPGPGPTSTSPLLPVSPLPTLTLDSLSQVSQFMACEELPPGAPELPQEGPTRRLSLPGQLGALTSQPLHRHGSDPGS
Method in brief: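 hERG block measured as reduced thallium-dye (FluxOR) fluorescence after stimulation buffer addition, read over 2 min. Cells were hERG-BacMam-transduced U2OS exposed to compound ~10 min […]; concentration-response fitted with Hill equation for AC50.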

[10] = biological target: Glutaminase kidney isoform, mitochondrial (Homo sapiens) (UniProt O94925); assay: qHTS for Inhibitors of Glutaminase (GLS): LOPAC Validation (AID 624146);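 note: glutamate product detected by oxidase and peroxidase coupled Amplex red fluorescence gain; series mostly up to about 46 µM; nearly all actives have a fitted effect of over 60% in size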
Method in brief: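 Read-out is an Amplex red fluorescence increase coupled through glutamate oxidase and HRP, measured before and after 30 min room-temperature incubation. hKGA is in 45 mM KH2PO4 (pH 8.2) with 0.02% Tween-20; glutamine added as 1mM solution.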

[11] = qHTS of Trypanosoma Brucei Inhibitors: LOPAC Validation (AID 624147)
Method in brief: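 Luminescent Kinase-Glo Plus end-point after 45 min room-temperature reaction of T. brucei pyruvate kinase started with 130 uM ADP (final). Buffer TEA 50 mM pH 7.2 with KCl, MgCl2, BSA, Tween-20; titration-based qHTS with fitted concentration-effect curves.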

[12] = biological target: Glucagon-like peptide 1 receptor (Homo sapiens) (UniProt P43220); assay: qHTS of GLP-1 Receptor Agonists: LOPAC Validation (AID 624148);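 note: higher luminescence signal means agonism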
Glucagon-like peptide 1 receptor (Homo sapiens), sequence (P43220 whole entry, looked up): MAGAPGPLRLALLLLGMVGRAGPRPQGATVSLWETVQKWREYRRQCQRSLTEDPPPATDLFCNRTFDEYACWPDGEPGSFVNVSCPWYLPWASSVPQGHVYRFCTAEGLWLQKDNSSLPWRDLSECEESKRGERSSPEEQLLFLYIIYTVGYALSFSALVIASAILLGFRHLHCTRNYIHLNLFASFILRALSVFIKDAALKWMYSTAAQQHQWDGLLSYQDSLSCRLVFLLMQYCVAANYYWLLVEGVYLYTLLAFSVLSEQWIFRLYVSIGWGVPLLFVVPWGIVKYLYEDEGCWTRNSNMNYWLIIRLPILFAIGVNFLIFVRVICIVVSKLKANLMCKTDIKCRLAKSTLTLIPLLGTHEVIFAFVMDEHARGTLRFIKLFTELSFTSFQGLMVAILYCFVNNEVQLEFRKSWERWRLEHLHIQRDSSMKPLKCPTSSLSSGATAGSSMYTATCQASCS
Method in brief: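 HEK293 cells stably co-expressing a cAMP-responsive luciferase reporter and a hypersensitive GLP-1R were plated 12 h at 37 °C and exposed to compounds for 4-6 hr at 37 °C, 5% CO2. Luminescence was read 12 min after adding detection reagent.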

[13] = qHTS of Nrf2 Activators: LOPAC Validation (AID 624149)
Method in brief: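 AREc32_Fluc cells, 1000/well, OPTI-MEM + 5% FBS, o/n 37 deg C 5% CO2; compound pin-transfer, 24 hr 37 deg C; Steady-Glo 30 min RT, luminescence read.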

[14] = HTS Assay for Allosteric Antagonists of the Human D2 Dopamine Receptor: Hit Validation in HTRF (AID 624455)
Method in brief: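 HTRF read-out; cells stably expressing D1 receptor; hits scored for inhibition of D1-mediated response. Primary screen: calcium flux, force-coupled inducible Hek293 Trex D2 line, antagonism vs EC80 dopamine.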

[15] = biological target: Arylsulfatase A (Homo sapiens) (UniProt P15289); assay: qHTS screen for enhancers of Arylsulfatase A (ASA1): LOPAC Validation Assay (AID 720538)
Method in brief: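 Enhancer assay in patient-derived MLD fibroblasts carrying ASA-I179S: 48 h compound exposure at 37 C, then 14 h room-temperature pNCS turnover (0.5 mM final) in lysis buffer. Read by fluorescence at 525/598 nm after NaOH stop.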

[16] = qHTS for Activators of Parkin Expression: LOPAC Validation Assay (NLuc Reporter) (AID 720572)
Method in brief: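 Cells harboring the Parkin-promoter coincidence reporter were treated for 24 h at seven concentrations. NLuc output was measured sequentially after the FLuc channel and scaled between DMSO and positive control values.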

[17] = biological target: T1, Hexokinase-4 (Homo sapiens) + Glucokinase regulatory protein (Homo sapiens) (UniProt P35557+Q14397); assay: qHTS assay for inhibitors of recombinant human GCK-GKRP interaction: Diaphorase-coupled assay (AID 743205)
T1 sequence (P35557 whole entry, looked up): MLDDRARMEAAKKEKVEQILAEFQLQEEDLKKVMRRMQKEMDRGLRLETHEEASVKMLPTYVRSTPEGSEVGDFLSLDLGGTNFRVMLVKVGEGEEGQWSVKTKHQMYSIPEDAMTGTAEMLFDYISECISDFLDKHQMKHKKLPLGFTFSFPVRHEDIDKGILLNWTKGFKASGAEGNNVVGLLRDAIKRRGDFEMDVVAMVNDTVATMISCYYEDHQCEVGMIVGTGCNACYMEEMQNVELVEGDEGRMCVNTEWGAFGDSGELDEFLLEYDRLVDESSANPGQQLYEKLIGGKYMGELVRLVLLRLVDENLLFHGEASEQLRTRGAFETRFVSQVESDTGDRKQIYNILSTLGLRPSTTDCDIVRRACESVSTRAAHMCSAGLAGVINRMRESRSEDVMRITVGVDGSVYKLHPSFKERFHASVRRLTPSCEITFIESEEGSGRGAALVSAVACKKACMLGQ
T1 sequence (Q14397 whole entry, looked up): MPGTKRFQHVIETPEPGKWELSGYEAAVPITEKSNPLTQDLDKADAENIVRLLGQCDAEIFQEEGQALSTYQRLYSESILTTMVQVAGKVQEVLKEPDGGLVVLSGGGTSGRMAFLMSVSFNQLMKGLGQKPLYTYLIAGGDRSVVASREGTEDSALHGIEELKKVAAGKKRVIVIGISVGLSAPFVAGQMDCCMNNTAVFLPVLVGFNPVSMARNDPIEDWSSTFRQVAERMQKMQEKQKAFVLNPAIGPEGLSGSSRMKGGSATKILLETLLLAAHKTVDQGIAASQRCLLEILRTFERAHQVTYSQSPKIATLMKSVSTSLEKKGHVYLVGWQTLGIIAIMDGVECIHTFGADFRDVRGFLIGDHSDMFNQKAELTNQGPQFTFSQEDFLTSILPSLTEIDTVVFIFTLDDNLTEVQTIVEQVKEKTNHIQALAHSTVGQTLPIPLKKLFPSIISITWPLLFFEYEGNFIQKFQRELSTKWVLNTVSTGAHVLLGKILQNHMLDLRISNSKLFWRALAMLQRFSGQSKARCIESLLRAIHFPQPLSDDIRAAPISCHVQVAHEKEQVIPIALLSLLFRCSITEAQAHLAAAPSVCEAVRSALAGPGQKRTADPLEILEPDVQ
Method in brief: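 A kinetic fluorescence read (Ex 525/Em 590 nm, every minute for 30 minutes) tracked resorufin from a G6PDH-diaphorase coupled GCK reaction. It contained 10 nM GST-GCK, 10 nM FLAG-GKRP, 5 mM glucose, 0.4 mM ATP in Hepes pH 7.6. Normalized to with/without-enzyme DMSO controls.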

[18] = biological target: T1, Hexokinase-4 (Homo sapiens) + Glucokinase regulatory protein (Homo sapiens); assay: qHTS assay for inhibitors of recombinant human GCK-GKRP interaction: ADP-Glo assay (AID 743206)
Method in brief: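 Pin-transferred compounds meet a 15 nM GST-GCK/15 nM FLAG-GKRP/2 uM S6P mix (dispense concentrations). ATP is then added to 0.4 mM final with 5 mM glucose, and the reaction runs 60 min at room temperature. ADP is quantified luminescently.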

[19] = biological target: T1, Hexokinase-4 (Homo sapiens) + Glucokinase regulatory protein (Homo sapiens); assay: qHTS assay for inhibitors of recombinant human GCK-GKRP interaction: HTRF assay (AID 743207)
Method in brief: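 After 60 min equilibration at room temperature with anti-FLAG XL665 and anti-GST antibodies, FRET ratio (665/615 nm, excitation 320 nm) was read. Proteins: GST-GCK and FLAG-GKRP, each 5 nM, plus 2 uM S6P, pH 7.1 buffer; GCK-free wells define minimum signal.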

[20] = Natriuretic polypeptide receptor (hNpr1) antagonism - Pilot counterscreen GloSensor control cell line (AID 1347045; calls by dose curve; note: series mostly up to about 38 µM)
Method in brief: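 HEK293 cGMP-sensor cells; 2% GloSensor reagent 2 h RT; LOPAC compounds in 1:5 titrations 30-50 min; 50 uM SNP 20 min; luminescence pre-read and post-read.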

[21] = NS1 protein of Zika virus - qHTS assay to identify small molecule inhibitors in human HEK 293 cells (AID 1347053); note: series mostly up to about 46 µM; nearly all actives have a fitted effect of over 55% in size
Method in brief: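 Compound-treated (1 h pre-infection) HEK 293 cells infected with ZIKV MR766, MOI = 0.5; after 24 h at 37 C, NS1 read by TR-FRET; data normalized to uninfected and infected controls.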

[22] = biological target: T2, Tyrosine-protein phosphatase non-receptor type substrate 1 (Homo sapiens) + Leukocyte surface antigen CD47 (Homo sapiens) (UniProt P78324+Q08722); assay: CD47-SIRPalpha protein protein interaction - LANCE assay qHTS validation (AID 1347057; active = well fitted curve in the direction sought with a large enough effect in the signal ratio, with a control signal flat, not every such curve was filed as active; the % refers to the signal ratio; note: series mostly up to about 38 µM)
T2 sequence (P78324 whole entry, looked up, the tested form may be a part): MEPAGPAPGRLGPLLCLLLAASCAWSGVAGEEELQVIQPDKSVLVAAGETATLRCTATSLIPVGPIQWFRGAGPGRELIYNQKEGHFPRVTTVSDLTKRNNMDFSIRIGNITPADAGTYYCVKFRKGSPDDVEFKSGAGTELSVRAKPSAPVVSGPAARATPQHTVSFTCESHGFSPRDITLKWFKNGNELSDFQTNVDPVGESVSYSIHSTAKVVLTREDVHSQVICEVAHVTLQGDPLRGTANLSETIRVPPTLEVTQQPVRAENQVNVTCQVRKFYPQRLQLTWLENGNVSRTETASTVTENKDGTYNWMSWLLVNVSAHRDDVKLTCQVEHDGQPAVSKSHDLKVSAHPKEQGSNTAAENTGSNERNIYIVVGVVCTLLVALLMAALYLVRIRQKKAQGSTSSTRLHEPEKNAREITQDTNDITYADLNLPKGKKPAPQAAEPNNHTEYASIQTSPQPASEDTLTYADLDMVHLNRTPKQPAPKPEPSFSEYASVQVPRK
T2 sequence (Q08722 whole entry, looked up, the tested form may be a part): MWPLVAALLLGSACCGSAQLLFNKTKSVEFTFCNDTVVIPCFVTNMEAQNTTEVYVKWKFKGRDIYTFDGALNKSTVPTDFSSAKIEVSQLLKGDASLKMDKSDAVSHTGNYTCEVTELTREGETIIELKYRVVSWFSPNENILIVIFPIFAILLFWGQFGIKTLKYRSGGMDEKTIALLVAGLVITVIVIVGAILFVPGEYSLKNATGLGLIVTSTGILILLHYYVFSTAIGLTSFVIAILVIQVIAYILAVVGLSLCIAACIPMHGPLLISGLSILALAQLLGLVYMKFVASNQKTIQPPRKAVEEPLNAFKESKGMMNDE
Method in brief: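 Inhibition of soluble CD47/SIRPalpha ectodomain association by titrated compounds, measured as 665/615 nm time-resolved FRET ratio after sequential 30 min room-temperature incubations.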

[23] = biological target: T2, Tyrosine-protein phosphatase non-receptor type substrate 1 (Homo sapiens) + Leukocyte surface antigen CD47 (Homo sapiens); assay: CD47-SIRPalpha protein protein interaction - HTRF assay qHTS validation (AID 1347058; active = well fitted curve in the direction sought with a large enough effect in the signal ratio, not every such curve was filed as active; the % refers to the signal ratio; note: series mostly up to about 38 µM)
Method in brief: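 Soluble extracellular domains (6His-CD47, Avi-tag-biotinylated SIRPalpha) in PBS pH 7.4 with 0.05% IGEPAL CA-630. Compounds were preincubated 30 min at RT with CD47 and anti-His-Eu, then SIRPalpha and SAV-XL665 were added. TR-FRET 665/615 ratio.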

[24] = biological target: T2, Tyrosine-protein phosphatase non-receptor type substrate 1 (Homo sapiens) + Leukocyte surface antigen CD47 (Homo sapiens); assay: CD47-SIRPalpha protein protein interaction - Alpha assay qHTS validation (AID 1347059);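 note: bead proximity luminescence from CD47 binding SIRPalpha after compound preincubation with SIRPalpha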
Method in brief: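 In PBS (pH 7.4) with 0.05% IGEPAL CA-630, compound is preincubated with biotin-Avi-SIRPalpha ectodomain before His-CD47 ectodomain and affinity beads are added. Light-protected room-temperature incubations; AlphaScreen readout.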

[25] = biological target: Parathyroid hormone/parathyroid hormone-related peptide receptor (Homo sapiens) (UniProt Q03431); assay: qHTS for PTHR1 Agonists: Optimization Screen against the NCGC LOPAC library (AID 1347079);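 note: GloSensor cAMP luminescence in HEK-293 GP2 cells expressing human PTHR1 with IBMX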
Parathyroid hormone/parathyroid hormone-related peptide receptor (Homo sapiens), sequence (Q03431 whole entry, looked up): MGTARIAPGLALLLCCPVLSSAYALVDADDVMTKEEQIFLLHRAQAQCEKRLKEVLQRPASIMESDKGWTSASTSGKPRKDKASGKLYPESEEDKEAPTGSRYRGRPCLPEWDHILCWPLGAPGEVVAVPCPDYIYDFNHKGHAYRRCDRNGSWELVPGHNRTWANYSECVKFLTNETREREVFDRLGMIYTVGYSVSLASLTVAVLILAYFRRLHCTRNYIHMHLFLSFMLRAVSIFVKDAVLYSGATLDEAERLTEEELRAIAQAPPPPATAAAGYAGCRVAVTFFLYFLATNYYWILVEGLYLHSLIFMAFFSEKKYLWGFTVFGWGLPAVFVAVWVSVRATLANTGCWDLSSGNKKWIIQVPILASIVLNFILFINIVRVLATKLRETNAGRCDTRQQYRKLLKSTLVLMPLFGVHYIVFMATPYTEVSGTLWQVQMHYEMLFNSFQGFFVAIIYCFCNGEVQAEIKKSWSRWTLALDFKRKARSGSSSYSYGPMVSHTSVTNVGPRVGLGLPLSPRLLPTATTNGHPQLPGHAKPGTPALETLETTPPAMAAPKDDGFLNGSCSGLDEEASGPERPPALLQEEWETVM
Method in brief: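 Signal increase flags agonism. GP2 cells, derived from HEK-293, express human PTHR1 and a GloSensor cAMP construct.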

[26] = qHTS to identify inhibitors of the type 1 interferon - major histocompatibility complex class I in skeletal muscle: primary screen against the NCATS LOPAC collection (AID 1347405);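 note: human myoblasts with HiBiT tag on endogenous HLA-B stimulated by IFN-beta; lytic HiBiT luminescence reporting HLA-B protein level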
Method in brief: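 HLA-B HiBiT myoblasts, IFN-b 4 ng/ml, dexamethasone-free medium; compounds 7-pt 1:4.3 titration, top 46 uM final; 24 h at 37 C; Nano-Glo HiBiT lytic reagent, 10 min RT, luminescence.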

[27] = Validation qHTS assay for inhibitors of Activation Induced Cytidine Deaminase (AID): UDG Counterscreen signal (AID 1347427)
Method in brief: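 Fluorescence at 560 nm excitation, 665 nm emission reports UDG signal after 250 mM NaOH (2x) addition and 30 min. Enzymes (AID 1 uM, UDG 2 U/mL, at 4/3x) preincubated 10 min with compound, then 4 h with 4x 250 nM DJC20/DJC23 substrate at room temperature.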

[28] = biological target: Single-stranded DNA cytosine deaminase (Homo sapiens) (UniProt Q9GZX7); assay: Validation qHTS assay for inhibitors of Activation Induced Cytidine Deaminase (AID): AID signal (AID 1347429)
Method in brief: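 AID+UDG coupled FRET deamination; cpds up to 114 uM final; DJC20/DJC23 substrate, 4 hr RT; NaOH stop, 30 min RT; read Ex 540/Em 590.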

[29] = Primary qHTS for inhibitors of La Crosse Virus (LACV) - induced cell death in SH-SY5Y cells (AID 1508616);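 note: top concentration of the series differs between compounds; higher means more rescue of cells from virus-induced death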
Method in brief: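 Cytopathicity rescue screen: compounds pinned onto SH-SY5Y cells, which are then infected with LACV (MOI 0.01) and held 6 days at 37C. Percent activity is scaled between infected DMSO control and uninfected DMSO control.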

[30] = biological target: Calcium and integrin-binding protein 1 (Homo sapiens) (UniProt Q99828); assay: Validation qHTS for Identification of Calcium Integrin Binding protein 1 (CIB1) Competitor (AID 1508618)
Method in brief: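 In this qHTS validation, the LOPAC set (up to 114 uM) was tested for blocking CIB1 binding to a fluorescein-tagged alphaIIb peptide, with FP detection at 480/540 nm.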

[31] = Primary qHTS for small molecule stabilizers of the endoplasmic reticulum resident proteome: Secreted ER Calcium Modulated Protein (SERCaMP) assay (AID 1508630)
Method in brief: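 The SH-SY5Y reporter protocol was run at 3 concentrations up to 38.3 uM (primary) or 11 concentrations (follow-up): 16 h compound, 100 nM thapsigargin for 4 h, then extracellular luciferase luminescence.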

[32] = biological target: N-terminal Xaa-Pro-Lys N-methyltransferase 1 (Homo sapiens) (UniProt Q9BV86); assay: Confirmatory qHTS for Inhibitors of N-terminal methyltransferase 1 (NTMT1): MTaseGlo Assay (AID 1645874); note: potency is the fitted concentration of half-maximal effect; nearly all actives have a fitted effect of over 65% in size
N-terminal Xaa-Pro-Lys N-methyltransferase 1 (Homo sapiens), sequence (Q9BV86 whole entry, looked up): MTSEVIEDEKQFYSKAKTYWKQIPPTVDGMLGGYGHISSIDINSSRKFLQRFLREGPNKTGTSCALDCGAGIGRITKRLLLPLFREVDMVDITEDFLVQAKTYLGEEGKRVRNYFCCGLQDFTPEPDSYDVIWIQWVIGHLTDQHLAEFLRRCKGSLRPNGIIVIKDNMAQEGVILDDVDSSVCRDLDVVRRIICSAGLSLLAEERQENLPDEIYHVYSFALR
Method in brief: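 Room-temperature NTMT1 reaction, 30 min, with 100 uM SAM and 1 uM SPKRIA substrate; enzyme 125 nM. Read-out: MTase-Glo luminescence, normalized to no-enzyme and DMSO controls.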

[33] = biological target: Metallo-beta-lactamase type 2 (Klebsiella pneumoniae) (UniProt C7C422); assay: qHTS to identify inhibitors of the New Delhi Metallo-beta-lactamase (NDM): assay validation screen against the NCATS LOPAC Collection (AID 1794843);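 note: nitrocefin turnover by NDM-1 measured as 485 nm absorbance at plateau; series mostly up to about 38 µM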
Metallo-beta-lactamase type 2 (Klebsiella pneumoniae), sequence (C7C422 whole entry, looked up): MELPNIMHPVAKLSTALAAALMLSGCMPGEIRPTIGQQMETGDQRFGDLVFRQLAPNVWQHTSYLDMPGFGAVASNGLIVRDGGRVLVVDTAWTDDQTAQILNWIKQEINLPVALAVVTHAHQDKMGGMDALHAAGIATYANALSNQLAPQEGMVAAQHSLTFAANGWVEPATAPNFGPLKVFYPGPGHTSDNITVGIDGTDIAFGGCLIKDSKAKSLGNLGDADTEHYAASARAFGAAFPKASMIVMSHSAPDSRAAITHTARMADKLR
Method in brief: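 Nitrocefin hydrolysis (50 uM substrate stock) by NDM-1, 2 nM final, was followed by 485 nm absorbance after compound preincubation; buffer was 50 mM HEPES pH 7.0, 1 uM ZnSO4, 0.01% Tween20.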

[34] = biological target: Glutathione peroxidase 1 (Homo sapiens) (UniProt P07203); assay: Primary qHTS Assay for Inhibitors of Recombinant Selenoprotein Glutathione Peroxidase 1 (GPX1) (AID 1845191); note: nearly all actives have a fitted effect of over 65% in size
Glutathione peroxidase 1 (Homo sapiens), sequence (P07203 whole entry, looked up): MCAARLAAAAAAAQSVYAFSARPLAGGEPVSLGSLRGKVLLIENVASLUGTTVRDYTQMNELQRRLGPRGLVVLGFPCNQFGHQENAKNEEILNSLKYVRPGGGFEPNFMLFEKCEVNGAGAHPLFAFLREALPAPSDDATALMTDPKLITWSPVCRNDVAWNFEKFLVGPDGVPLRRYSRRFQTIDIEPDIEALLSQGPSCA
Method in brief: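 GPX1 10 nM, GR 100 nM, GSH 1 mM, NADPH 0.5 mM, CHP 0.5 mM (final). 30-min cpd preincubation, RT. Ex340/Em450 read t=0, t=15 min.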

Cc1cccc(/C=C/c2ccccc2)n1
-2.71%: viability change [1]
inactive: outcome [1] | outcome [2] | outcome [3] | outcome [4] | Potency [5] | Potency [6] | Potency [7] | Potency [8] | Potency [9] | Potency [10] | outcome [11] | outcome [12] | outcome [13] | outcome [14] | Potency [15] | outcome [16] | outcome [17] | outcome [18] | outcome [19] | Potency [20] | outcome [21] | outcome [22] | outcome [23] | Potency [24] | outcome [25] | Potency [26] | outcome [27] | Potency [28] | outcome [29] | outcome [30] | Potency [31] | Potency [33] | Potency [34]
active: Potency [32] 27.4 µM
